# Assays:
# Experiment in all cases: DAPPL (digital affinity profiling via proximity ligation, sequencing); 10 mM Tris-HCl pH 7.5, 50 mM NaCl, 1 mM DTT, 4% glycerol, room temperature, 30 min; GST-TFs on glutathione beads, 16-mer random dsDNA library, 0.1% formaldehyde crosslink after washing; high values mean tight binding
# [1] = target: T1, FEV (Homo sapiens, UniProt Q99581 1-238); settings: protein: recombinant; tags: N-terminal GST; dsDNA, one strand shown
# T1 sequence: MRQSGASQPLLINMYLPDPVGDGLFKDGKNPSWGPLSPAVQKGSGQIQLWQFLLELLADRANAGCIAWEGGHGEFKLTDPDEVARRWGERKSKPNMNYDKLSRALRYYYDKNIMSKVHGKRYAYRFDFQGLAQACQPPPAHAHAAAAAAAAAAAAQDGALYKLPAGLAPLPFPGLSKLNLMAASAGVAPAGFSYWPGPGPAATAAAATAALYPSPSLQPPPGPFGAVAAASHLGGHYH
# Outline: (§1)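 The binding signal reported is, for every hexamer, its read frequency for a factor over its read frequency for the tag-only sample. Reads came from pools of yeast-expressed, GST-fused human transcription factors on glutathione beads, barcoded with DNA and mixed with that sample, which were incubated with 200 nmole of a random double-stranded 16-mer DNA library in Tris/NaCl/DTT/glycerol buffer at room temperature for 30 min. After washing, the pools were crosslinked with 0.1% formaldehyde, proximity-ligated with BsaI/T4 ligase for 1 h at 37 °C, PCR-amplified and sequenced on an Illumina NextSeq500.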
# [2] = target: ETV5 (Homo sapiens, UniProt P41161 1-510); settings: protein: recombinant; tags: N-terminal GST; dsDNA, one strand shown
# Outline: as §1
# [3] = target: HSF1 (Homo sapiens, UniProt Q00613 1-529); settings: protein: recombinant; tags: N-terminal GST; chain copies: 3; dsDNA, one strand shown
# Outline: as §1
# [4] = target: T2, SPIC (Homo sapiens, UniProt Q8N5J4 1-248); settings: protein: recombinant; tags: N-terminal GST; dsDNA, one strand shown
# T2 sequence: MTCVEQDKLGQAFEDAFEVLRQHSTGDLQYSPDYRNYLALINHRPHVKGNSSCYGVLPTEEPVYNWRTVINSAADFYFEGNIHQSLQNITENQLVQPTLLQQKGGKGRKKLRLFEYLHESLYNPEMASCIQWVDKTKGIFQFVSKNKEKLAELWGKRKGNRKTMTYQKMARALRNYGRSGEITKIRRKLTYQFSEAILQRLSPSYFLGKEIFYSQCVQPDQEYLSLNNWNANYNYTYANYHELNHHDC
# Outline: as §1
# [5] = target: ELF4 (Homo sapiens, UniProt Q99607 1-663); settings: protein: recombinant; tags: N-terminal GST; dsDNA, one strand shown
# Outline: as §1
# [6] = target: T3, ELK4 (Homo sapiens, UniProt P28324-2 1-405); settings: protein: recombinant; tags: N-terminal GST; dsDNA, one strand shown
# T3 sequence: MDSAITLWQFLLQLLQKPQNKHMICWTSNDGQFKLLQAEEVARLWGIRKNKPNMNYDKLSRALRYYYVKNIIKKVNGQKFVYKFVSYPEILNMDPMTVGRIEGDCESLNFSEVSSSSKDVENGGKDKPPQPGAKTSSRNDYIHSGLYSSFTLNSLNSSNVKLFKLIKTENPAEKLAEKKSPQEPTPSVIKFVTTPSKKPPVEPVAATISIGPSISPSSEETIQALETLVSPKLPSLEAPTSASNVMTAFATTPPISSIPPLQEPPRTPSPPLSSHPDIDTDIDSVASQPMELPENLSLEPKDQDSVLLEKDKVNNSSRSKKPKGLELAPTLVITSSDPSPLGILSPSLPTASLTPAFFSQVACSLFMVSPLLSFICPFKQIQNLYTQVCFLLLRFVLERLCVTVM
# Outline: as §1
# [7] = target: T4, ETV2 (Homo sapiens, UniProt O00321 1-342); settings: protein: recombinant; tags: N-terminal GST; dsDNA, one strand shown
# T4 sequence: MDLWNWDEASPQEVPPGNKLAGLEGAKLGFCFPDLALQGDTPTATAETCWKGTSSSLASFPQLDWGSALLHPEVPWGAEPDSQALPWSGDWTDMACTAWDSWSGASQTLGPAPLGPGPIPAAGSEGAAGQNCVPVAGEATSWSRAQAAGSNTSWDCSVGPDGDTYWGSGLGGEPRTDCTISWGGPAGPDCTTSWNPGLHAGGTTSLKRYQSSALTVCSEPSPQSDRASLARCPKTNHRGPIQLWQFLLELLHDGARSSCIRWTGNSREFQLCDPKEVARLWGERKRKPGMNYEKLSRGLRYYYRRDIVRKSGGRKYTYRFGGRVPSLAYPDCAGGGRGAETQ
# Outline: as §1
# [8] = target: T5, ELF3 (Homo sapiens, UniProt P78545 1-371); settings: protein: recombinant; tags: N-terminal GST; dsDNA, one strand shown
# T5 sequence: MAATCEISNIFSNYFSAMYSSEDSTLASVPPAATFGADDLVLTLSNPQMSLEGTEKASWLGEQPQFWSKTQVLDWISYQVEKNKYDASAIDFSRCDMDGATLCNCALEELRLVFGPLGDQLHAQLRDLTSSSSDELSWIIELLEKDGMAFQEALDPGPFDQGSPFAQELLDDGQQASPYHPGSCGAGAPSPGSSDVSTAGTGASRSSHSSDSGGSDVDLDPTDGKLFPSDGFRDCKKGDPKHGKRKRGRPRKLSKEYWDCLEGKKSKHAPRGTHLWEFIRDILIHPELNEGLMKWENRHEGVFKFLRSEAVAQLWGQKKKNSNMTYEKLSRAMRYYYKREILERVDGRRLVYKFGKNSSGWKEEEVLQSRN
# Outline: as §1
# [9] = target: CRX (Homo sapiens, UniProt O43186 1-299); settings: protein: recombinant; tags: N-terminal GST; dsDNA, one strand shown
# Outline: as §1
# [10] = target: ETV1 (Homo sapiens, UniProt P50549 1-477); settings: protein: recombinant; tags: N-terminal GST; dsDNA, one strand shown
# Outline: as §1
# [11] = target: T6, ERF (Homo sapiens, UniProt P50548 1-548); settings: protein: recombinant; tags: N-terminal GST; dsDNA, one strand shown
# T6 sequence: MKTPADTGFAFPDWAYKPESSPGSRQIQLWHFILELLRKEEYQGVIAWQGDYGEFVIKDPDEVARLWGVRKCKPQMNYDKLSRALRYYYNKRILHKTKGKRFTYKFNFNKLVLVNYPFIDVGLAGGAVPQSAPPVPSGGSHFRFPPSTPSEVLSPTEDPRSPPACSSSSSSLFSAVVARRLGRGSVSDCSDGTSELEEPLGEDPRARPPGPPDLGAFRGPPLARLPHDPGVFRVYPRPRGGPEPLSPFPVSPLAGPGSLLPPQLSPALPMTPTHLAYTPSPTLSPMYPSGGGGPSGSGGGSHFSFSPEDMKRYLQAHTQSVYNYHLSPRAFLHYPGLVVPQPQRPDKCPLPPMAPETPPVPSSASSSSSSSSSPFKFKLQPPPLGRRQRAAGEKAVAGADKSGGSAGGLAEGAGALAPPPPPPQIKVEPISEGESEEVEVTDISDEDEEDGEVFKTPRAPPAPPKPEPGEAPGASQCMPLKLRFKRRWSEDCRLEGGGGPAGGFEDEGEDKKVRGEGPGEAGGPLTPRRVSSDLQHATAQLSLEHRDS
# Outline: as §1
# [12] = target: T7, ETV3L (Homo sapiens, UniProt Q6ZN32 1-361); settings: protein: recombinant; tags: N-terminal GST; dsDNA, one strand shown
# T7 sequence: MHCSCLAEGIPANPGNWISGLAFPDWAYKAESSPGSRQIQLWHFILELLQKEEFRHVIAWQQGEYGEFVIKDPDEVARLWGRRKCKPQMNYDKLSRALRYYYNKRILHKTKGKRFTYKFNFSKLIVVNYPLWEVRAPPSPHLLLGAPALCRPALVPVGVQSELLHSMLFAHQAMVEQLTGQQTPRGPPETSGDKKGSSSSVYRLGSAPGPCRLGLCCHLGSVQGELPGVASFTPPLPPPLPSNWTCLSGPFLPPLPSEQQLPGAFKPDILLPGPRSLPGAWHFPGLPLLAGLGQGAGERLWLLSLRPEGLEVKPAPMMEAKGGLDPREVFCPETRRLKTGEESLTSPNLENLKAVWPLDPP
# Outline: as §1
# [13] = target: T8, ETS2 (Homo sapiens, UniProt P15036 1-469); settings: protein: recombinant; tags: N-terminal GST; dsDNA, one strand shown
# T8 sequence: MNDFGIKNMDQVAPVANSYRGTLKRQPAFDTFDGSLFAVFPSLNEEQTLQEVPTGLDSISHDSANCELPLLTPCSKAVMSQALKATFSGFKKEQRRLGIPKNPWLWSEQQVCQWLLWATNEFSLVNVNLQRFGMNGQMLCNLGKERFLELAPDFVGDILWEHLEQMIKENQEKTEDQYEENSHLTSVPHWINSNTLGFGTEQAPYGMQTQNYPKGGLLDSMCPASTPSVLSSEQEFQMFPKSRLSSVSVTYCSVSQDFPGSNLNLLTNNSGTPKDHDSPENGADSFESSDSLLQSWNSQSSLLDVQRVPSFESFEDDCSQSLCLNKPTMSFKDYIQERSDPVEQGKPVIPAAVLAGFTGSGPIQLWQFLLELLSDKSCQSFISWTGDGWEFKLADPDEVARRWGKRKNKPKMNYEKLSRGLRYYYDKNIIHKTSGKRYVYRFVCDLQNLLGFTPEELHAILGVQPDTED
# Outline: as §1
# [14] = target: T9, SPDEF (Homo sapiens, UniProt O95238 1-335); settings: protein: recombinant; tags: N-terminal GST; dsDNA, one strand shown
# T9 sequence: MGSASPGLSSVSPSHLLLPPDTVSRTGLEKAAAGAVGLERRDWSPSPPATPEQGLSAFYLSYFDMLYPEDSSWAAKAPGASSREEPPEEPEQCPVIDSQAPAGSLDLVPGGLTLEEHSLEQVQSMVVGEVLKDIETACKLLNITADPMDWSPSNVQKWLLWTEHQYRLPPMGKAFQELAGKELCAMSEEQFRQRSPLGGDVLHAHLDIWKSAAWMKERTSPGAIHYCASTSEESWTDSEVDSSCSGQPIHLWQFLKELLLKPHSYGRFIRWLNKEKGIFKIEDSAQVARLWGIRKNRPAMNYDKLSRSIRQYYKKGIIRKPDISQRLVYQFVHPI
# Outline: as §1
# [15] = target: T10, ETV7 (Homo sapiens, UniProt Q9Y603 1-341); settings: protein: recombinant; tags: N-terminal GST; dsDNA, one strand shown
# T10 sequence: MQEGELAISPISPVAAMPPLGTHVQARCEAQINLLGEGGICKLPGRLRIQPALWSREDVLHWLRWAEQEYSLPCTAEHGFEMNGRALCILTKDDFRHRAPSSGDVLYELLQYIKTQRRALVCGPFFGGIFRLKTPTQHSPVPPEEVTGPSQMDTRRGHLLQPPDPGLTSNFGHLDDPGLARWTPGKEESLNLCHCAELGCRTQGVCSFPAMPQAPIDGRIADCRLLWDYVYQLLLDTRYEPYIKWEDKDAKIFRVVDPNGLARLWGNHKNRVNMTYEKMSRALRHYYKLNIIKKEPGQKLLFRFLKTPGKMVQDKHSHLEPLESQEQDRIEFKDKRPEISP
# Outline: as §1
# [16] = target: T11, ELF5 (Homo sapiens, UniProt Q9UKW6-2 1-255); settings: protein: recombinant; tags: N-terminal GST; dsDNA, one strand shown
# T11 sequence: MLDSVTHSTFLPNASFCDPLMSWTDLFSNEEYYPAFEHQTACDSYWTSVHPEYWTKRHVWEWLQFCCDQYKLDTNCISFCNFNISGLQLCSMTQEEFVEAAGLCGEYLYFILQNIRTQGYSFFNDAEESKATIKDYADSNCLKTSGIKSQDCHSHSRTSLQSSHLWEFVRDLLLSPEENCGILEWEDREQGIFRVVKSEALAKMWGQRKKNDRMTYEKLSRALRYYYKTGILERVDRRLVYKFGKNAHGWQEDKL
# Outline: as §1
# [17] = target: T12, ETV3 (Homo sapiens, UniProt P41162-2 1-143); settings: protein: recombinant; tags: N-terminal GST; dsDNA, one strand shown
# T12 sequence: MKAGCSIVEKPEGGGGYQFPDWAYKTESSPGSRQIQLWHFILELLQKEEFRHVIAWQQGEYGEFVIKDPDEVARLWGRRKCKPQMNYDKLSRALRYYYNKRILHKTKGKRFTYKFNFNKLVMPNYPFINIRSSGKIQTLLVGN
# Outline: as §1
# [18] = target: ETV6 (Homo sapiens, UniProt P41212 1-452); settings: protein: recombinant; tags: N-terminal GST; dsDNA, one strand shown
# Outline: as §1
# Chain of ETV6 (P41212 whole entry): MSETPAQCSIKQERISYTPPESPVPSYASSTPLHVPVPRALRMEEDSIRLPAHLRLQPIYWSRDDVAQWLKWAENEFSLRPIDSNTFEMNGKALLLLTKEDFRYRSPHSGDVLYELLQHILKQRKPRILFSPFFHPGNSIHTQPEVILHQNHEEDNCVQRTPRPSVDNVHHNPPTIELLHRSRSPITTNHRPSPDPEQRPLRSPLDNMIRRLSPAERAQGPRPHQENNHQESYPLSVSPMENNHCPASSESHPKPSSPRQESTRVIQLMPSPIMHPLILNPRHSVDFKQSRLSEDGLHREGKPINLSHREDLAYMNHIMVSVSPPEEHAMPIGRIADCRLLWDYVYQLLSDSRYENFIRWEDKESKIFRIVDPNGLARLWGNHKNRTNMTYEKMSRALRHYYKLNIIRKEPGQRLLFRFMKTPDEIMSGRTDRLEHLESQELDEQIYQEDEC
# Chain of HSF1 (Q00613 whole entry): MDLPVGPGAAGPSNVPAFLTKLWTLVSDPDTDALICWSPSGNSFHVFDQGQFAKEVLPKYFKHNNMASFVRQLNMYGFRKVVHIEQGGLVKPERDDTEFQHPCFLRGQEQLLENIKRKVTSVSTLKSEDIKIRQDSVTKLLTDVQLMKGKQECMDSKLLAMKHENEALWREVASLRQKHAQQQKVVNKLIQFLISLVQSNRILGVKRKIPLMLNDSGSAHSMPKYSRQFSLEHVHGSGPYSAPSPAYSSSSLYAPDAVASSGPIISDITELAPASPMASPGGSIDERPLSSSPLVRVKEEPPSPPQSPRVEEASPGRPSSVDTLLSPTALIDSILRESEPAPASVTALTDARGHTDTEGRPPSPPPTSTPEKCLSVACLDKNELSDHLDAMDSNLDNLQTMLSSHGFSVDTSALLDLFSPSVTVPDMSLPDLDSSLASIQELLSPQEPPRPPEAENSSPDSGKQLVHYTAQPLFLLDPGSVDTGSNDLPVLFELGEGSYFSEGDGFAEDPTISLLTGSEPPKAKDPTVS
# Chain of ETV1 (P50549 whole entry): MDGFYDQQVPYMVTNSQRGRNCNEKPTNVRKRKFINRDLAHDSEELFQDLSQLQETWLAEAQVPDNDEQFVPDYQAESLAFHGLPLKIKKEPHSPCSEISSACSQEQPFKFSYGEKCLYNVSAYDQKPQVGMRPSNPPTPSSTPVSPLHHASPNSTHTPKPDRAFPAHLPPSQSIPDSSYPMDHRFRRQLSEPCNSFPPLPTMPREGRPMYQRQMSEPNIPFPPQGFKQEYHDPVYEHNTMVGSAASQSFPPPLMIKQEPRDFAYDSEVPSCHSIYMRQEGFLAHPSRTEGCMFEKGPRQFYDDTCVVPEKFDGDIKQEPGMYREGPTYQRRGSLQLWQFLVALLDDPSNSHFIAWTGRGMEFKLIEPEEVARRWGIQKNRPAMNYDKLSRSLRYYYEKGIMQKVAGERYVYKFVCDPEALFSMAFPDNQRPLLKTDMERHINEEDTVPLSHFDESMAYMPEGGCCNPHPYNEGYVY
# Chain of ETV5 (P41161 whole entry): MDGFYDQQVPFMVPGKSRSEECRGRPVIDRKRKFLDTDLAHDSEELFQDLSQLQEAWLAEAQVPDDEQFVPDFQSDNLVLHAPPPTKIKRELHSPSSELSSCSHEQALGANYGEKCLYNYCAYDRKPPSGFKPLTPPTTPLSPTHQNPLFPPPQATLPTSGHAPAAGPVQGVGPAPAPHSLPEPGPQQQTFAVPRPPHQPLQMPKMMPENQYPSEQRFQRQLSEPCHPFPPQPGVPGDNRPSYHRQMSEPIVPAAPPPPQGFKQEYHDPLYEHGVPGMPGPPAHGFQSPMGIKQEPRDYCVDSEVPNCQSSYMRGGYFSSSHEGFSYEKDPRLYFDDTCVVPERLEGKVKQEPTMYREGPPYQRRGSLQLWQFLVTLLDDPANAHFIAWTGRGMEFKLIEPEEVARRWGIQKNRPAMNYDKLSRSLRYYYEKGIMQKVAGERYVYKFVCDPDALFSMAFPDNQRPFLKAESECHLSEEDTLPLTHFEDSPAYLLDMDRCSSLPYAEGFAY
# Chain of CRX (O43186 whole entry): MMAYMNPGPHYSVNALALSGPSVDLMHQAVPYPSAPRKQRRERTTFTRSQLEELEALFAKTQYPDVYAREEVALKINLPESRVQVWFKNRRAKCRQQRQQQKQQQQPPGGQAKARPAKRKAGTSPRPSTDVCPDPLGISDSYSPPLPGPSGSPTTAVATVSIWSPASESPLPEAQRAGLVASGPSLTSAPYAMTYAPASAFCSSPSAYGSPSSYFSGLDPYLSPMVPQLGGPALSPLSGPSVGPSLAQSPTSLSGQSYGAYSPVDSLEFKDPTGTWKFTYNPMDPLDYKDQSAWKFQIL
# Chain of ELF4 (Q99607 whole entry): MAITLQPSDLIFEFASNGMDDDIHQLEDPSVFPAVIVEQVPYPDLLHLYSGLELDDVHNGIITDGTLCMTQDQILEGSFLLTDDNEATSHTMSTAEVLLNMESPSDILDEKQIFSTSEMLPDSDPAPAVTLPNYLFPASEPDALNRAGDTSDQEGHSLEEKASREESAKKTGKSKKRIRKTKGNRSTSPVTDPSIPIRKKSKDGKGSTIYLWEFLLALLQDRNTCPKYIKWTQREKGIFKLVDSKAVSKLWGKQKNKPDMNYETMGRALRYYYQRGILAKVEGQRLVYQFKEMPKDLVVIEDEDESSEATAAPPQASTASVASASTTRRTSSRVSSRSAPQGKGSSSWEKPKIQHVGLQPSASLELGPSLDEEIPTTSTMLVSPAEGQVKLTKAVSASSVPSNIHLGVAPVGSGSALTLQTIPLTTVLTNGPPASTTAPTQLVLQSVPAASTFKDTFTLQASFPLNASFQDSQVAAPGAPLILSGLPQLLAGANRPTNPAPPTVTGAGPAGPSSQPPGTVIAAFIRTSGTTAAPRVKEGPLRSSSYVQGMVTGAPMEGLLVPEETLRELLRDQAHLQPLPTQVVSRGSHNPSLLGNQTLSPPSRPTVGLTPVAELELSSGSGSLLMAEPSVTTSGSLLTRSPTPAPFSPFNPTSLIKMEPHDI
sequence,measurement,setting,value
AATCTT,binding signal,[1],"1.29 fold enrichment (6-mer frequency, TF over GST control)"
same,binding signal,[2],"1.35 fold enrichment (6-mer frequency, TF over GST control)"
same,binding signal,[3],"2.17 fold enrichment (6-mer frequency, TF over GST control)"
same,binding signal,[4],"1.38 fold enrichment (6-mer frequency, TF over GST control)"
same,binding signal,[5],"1.31 fold enrichment (6-mer frequency, TF over GST control)"
same,binding signal,[6],"1.36 fold enrichment (6-mer frequency, TF over GST control)"
same,binding signal,[7],"1.38 fold enrichment (6-mer frequency, TF over GST control)"
same,binding signal,[8],"1.4 fold enrichment (6-mer frequency, TF over GST control)"
same,binding signal,[9],"2.54 fold enrichment (6-mer frequency, TF over GST control)"
same,binding signal,[10],"1.39 fold enrichment (6-mer frequency, TF over GST control)"
same,binding signal,[11],"1.26 fold enrichment (6-mer frequency, TF over GST control)"
same,binding signal,[12],"1.38 fold enrichment (6-mer frequency, TF over GST control)"
same,binding signal,[13],"1.41 fold enrichment (6-mer frequency, TF over GST control)"
same,binding signal,[14],"1.27 fold enrichment (6-mer frequency, TF over GST control)"
same,binding signal,[15],"1.31 fold enrichment (6-mer frequency, TF over GST control)"
same,binding signal,[16],"1.43 fold enrichment (6-mer frequency, TF over GST control)"
same,binding signal,[17],"1.31 fold enrichment (6-mer frequency, TF over GST control)"
same,binding signal,[18],"1.31 fold enrichment (6-mer frequency, TF over GST control)"
